TEAD-YAP block: TEAD-YAP interaction inhibition; HEK-TIYL cells, TEAD-Gal4/YAP UAS-luciferase luminescence; inhibition, % at 9.12 µM; actives 1.4% (n = 640,000); AID 1259422; in the data active means inhibition above about 32%;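 further: 0% = median of test compound wells and 100% = reference inhibitor wells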
GPR151 ag: activators of human GPR151. PathHunter beta-arrestin GPR151 cells, luminescence. Q8TDV0. activation, % at 11.2 µM. actives 1% (n = 650,000); in the data active means activation above about 4.9%;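 further: 0% = median of compound wells and 100% = cells with positive control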
FBW7 activator: human FBW7 E3 ligase activation, primary screen; actives 0.13% (n = 650,000); Q969H0; AlphaScreen FBW7–phospho-cyclin E peptide binding, activator screen; AID 1259310; normalized activity (activation), % at 26.1 µM; in the data active means normalized activity above about 1.9%;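 further: purified mutant Fbw7 with reduced substrate affinity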
Target sequence (Q969H0 whole entry, looked up): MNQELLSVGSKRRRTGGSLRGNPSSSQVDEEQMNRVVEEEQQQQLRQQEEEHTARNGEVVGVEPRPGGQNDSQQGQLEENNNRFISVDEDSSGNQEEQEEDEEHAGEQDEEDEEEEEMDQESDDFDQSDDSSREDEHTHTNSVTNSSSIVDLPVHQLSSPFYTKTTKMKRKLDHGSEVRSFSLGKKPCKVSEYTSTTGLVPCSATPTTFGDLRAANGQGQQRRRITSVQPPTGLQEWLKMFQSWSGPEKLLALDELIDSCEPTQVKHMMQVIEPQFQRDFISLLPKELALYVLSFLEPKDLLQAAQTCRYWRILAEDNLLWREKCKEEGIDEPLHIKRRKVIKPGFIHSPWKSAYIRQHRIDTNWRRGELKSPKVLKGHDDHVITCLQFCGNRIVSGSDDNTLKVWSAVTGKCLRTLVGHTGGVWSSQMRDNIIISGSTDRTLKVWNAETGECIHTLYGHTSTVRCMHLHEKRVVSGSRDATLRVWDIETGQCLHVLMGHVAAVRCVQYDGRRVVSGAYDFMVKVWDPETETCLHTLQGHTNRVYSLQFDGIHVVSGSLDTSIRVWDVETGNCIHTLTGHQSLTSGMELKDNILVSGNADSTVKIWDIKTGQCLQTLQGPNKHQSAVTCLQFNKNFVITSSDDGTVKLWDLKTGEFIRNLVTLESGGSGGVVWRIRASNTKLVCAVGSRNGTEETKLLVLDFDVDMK
MITF inh: human MITF inhibition, primary screen; AID 1259374; actives 0.91% (n = 650,000); AlphaScreen MITF homodimerization, bead proximity signal; inhibition, % at 2.6 µM; O75030; in the data active means inhibition above about 50%;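 further: 0% = vehicle wells with protein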
* hit, by the source's call; . = not tested or not shown; ! = not active in a repeat. Compounds with a hit are over-represented: about 3.4% of the library has one in this group of screens.

SMILES	TEAD-YAP block	GPR151 ag	FBW7 activator	MITF inh
O=C1OC(c2ccc(Cl)c(Cl)c2)=N/C1=C\c1ccccc1	5	1	0	-4
COc1ccc(CCNc2nc(-c3c(C)noc3C)ncc2C)cc1	41*	1	0	-4
O=C(Cc1ccc(Cl)cc1)Nc1cccc(NC(=O)c2ccco2)c1	-4	0	0	-1
Cc1cnc(-c2cccc(N)c2)nc1NCc1nc2ccccc2[nH]1	-5	1	0	-3
CC(=O)c1ccccc1-c1ccc2c(c1)CC(CNC(=O)c1ccc3c(c1)OCCO3)O2 (configuration not stated)	37*	1	0	-21
Cc1ccc(Nc2nc(-c3c(C)nc4ncccn34)cs2)cc1	60*	-1	0	9
Cc1cc(NCc2ccccc2)nc(Nc2ccc(N3CCOCC3)cc2)n1	49*	0	0	15
CC[N+](CC)=c1ccc2nc3c(cc(N)c4ccccc43)oc-2c1	33*	-2	0	7
Fc1ccc(-c2cnc(N3CCC4(CC3)OCCO4)nc2)cc1	43*	-11	0	9
CCN1CCN(C(=O)c2cn(-c3ccc(F)cc3F)c(=O)c3ccccc23)CC1	-6	2	0	1
NC(CC(=O)O)c1ccc(F)cc1 (configuration not stated)	-1	-1	0	-3
COc1cccc(C2=NN3C(C2)c2cccc(OC)c2OC32CCCCC2)c1 (configuration not stated)	36*	-2	0	3
CCC(CO)Nc1ccc2ncc(-c3ccco3)n2n1 (configuration not stated)	33*	0	0	20
FC(F)(F)c1cccc(-c2cc(N3CCOCC3)nc(-c3ccccn3)n2)c1	6	1	0	46
Oc1ccc(C2NN=C(Cc3ccccc3)S2)c(O)c1 (configuration not stated)	8	0	0	102*
CC(C)NC(=O)Cc1csc(SCC(=O)c2ccccc2)n1	-8	1	0	10
Cc1ccc(N2C(=O)c3n[nH]c(C)c3C2c2cccc(F)c2)cc1 (configuration not stated)	-5	0	0	7
CN(C)c1ccc(/C=N/Nc2ncnc3nc[nH]c23)cc1	60*	-1	0	-4
CCCC(=O)N1c2cc(C)ccc2C(=C2SC(C(=O)OCC)=C(C(=O)OCC)S2)C(=S)C1(C)C	-16	1	1	13
CN1C(=O)CC(C(=O)Nc2ccccc2F)SC1=Nc1ccc(I)cc1 (configuration not stated)	4	1	0	1
COc1cc(/C=C2\Oc3c(ccc(O)c3CN3CCCC3)C2=O)cc(OC)c1OC	32*	1	0	-1
COc1ccccc1N1C(=O)NC(=O)/C(=C\c2ccc(O)c(O)c2)C1=O	-3	-1	0	56*
CCn1c(C)nc2c(C)[n+](CC(=O)c3ccc(Br)cc3)ccc21	38*	-1	0	-6
Cc1nc2ccccc2n1CC(O)COc1ccc2ccccc2c1Br (configuration not stated)	45*	-1	0	6
CC(C)(C)CN1C(=O)C(c2ccccc2)(c2ccccc2)N=C1N	.	0	.	.
SMILES	TEAD-YAP block	GPR151 ag	FBW7 activator	MITF inh
Cc1cc2ncn(S(=O)(=O)c3ccc(Cl)c(Cl)c3)c2cc1C	4	-1	0	10
COc1cccc(C2=NN3C(C2)c2cccc(OC)c2OC3c2cccc(OC)c2)c1 (configuration not stated)	38*	0	0	6
O=C(CSc1nccc(=O)[nH]1)c1ccc(O)c(O)c1	2	-2	0	55*
CC(=O)Nc1ccc(Nc2nc(-c3ccccc3)nc3c2ncn3-c2ccsc2)cc1	37*	0	0	-13
COc1ccc(NC(=O)c2c(Cl)nc(Cl)c([N+](=O)[O-])c2Cl)cc1	85*	3	0	-2
Cc1cc(=O)oc2cc(OC(=O)c3ccco3)ccc12	-1	0	0	15
COc1ccc(-c2csc(Nc3cccc(O)c3)n2)cc1	41*	1	0	12
Cc1oc2c(c1C(=O)N1CCCC1)C(=O)c1ccccc1C2=O	54*	-1	0	16
COCCNCCOCCOc1c(Cl)cc(C)cc1Br	-7	1	0	22
COc1cc(OC)cc(C(=O)Nc2ccc3c(c2)OCO3)c1	-36	-11	0	1
COc1ccc(-n2ncc3c(Nc4cccc(F)c4)ncnc32)cc1	39*	4	0	1
CC(NC(=O)c1ccc(F)cc1)c1ccc2c(c1)OCCO2 (configuration not stated)	-1	0	0	5
O=C(CSc1ccc(-c2ccccn2)nn1)Nc1ccc(Br)cc1	-6	1	0	4
O=C(N/N=C/c1cc2c3c(c1O)CCCN3CCC2)c1ccncc1	75*	0	-1	66*
O=C(Nc1nc(CCC(=O)N2CCN(c3ccccc3F)CC2)cs1)NC1CCCCC1	5	3	0	5
COc1ccc(Cl)cc1-n1c(=S)sc2c(=O)[nH]c(SCc3ccc(F)cc3)nc21	-2	-1	0	8
O=c1[nH]c2cc([N+](=O)[O-])c(S(=O)(=O)O)cc2[nH]1	-1	-2	0	18
COc1cc(=O)n2c(c1C(=O)NC(C)c1ccco1)CCN(C(=O)c1ccccc1)CC2 (configuration not stated)	-15	3	0	6
COc1cc(OC)cc(C2=NC3(CCC(C)CC3)NC2=O)c1 (configuration not stated)	4	-1	4.2*	-23
Cc1ccc(S(=O)(=O)n2cnc3cc(C)c(C)cc32)cc1C	39*	1	0	23
O=C(/C=C/c1ccc(F)cc1)N1CCc2ccccc21	56*	-4	0	-2
CS(=O)(=O)NC1CCC(Nc2cc(Nc3ccccc3C(N)=O)c(C(F)(F)F)cn2)CC1 (configuration not stated)	98*	-2	1	11
COC(=O)c1[nH]c2c(c1C)C(=O)CC(c1ccc(F)cc1)C2 (configuration not stated)	40*	1	0	-1
CCC(C)c1ccc(N2C(=O)c3ccccc3NC2c2ccc(Cl)cc2)cc1 (configuration not stated)	-16	-1	0	9

High-throughput results from PubChem.
